Seven compounds from PubChem BioAssay (Tox21) can be followed below.

Test [1] can be described thus: qHTS assay to identify small molecule HDAC inhibitors (AID 1259364).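 Note: wild-type HCT-116 cells with endogenous class I/II HDAC activity; top concentration of the series differs between compounds; nearly all actives have a fitted effect of over 45% in size.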 The method in brief: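 Read-out: luminescence of HDAC-Glo I/II reagent, 30 min RT, reflecting class I/II deacetylase activity in whole HCT-116 cells pre-exposed 2 h to DMSO-dissolved compounds.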
(Quantitative high-throughput screening tests each substance at several concentrations.)

The nature of test [2]: qHTS assay to identify small molecule HDAC inhibitors - cell viability counter screen (AID 1259365). Note: series mostly up to about 92 µM; nearly all actives have a fitted effect of over 50% in size. In a few lines:
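Counter screen in wild-type HCT-116 cells: compounds dissolved in DMSO are pin-transferred onto overnight-plated cells and left 2hr at 37C. ATP-based CellTiter-Glo luminescence then measures viable cells.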

Test [3] can be described thus: qHTS assay to identify small molecule antagonists of the sonic hedgehog signaling (Shh) pathway - cell viability counter screen (AID 1259367). Note: nearly all actives have a fitted effect of over 55% in size. Note: potency is the fitted concentration of half-maximal effect. The method in brief: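 NIH/3T3-derived Gli1-Luc reporter cells (2,000 per well) rested 4 hr at 37 C, then received DMSO compounds plus conditioned medium. After 23 hr of treatment, CellTiter-Fluor was added for 1 hr at 37C and fluorescence read.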

Test [4] in a line: qHTS assay to identify small molecule agonists of the sonic hedgehog signaling (Shh) pathway (AID 1259368; calls by dose curve;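 note: NIH/3T3-derived 3T3Gli1-Luc cells carrying a stable Gli1-driven firefly luciferase reporter; series mostly up to about 92 µM; nearly all actives have a fitted effect of over 15% in size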). The method in brief: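 A Gli1 transcriptional response element controlled firefly luciferase in 3T3Gli1-Luc cells. Compounds and a positive control were added 4 hr after plating, and cells were incubated a further 24 hr at 37 C before luminescence detection.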
A short description of test [5]: qHTS assay to identify small molecule antagonists of the sonic hedgehog signaling (Shh) pathway (AID 1259369; calls by dose curve; note: nearly all actives have a fitted effect of over 45% in size; note: potency is the fitted concentration of half-maximal effect). The method in brief: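 For antagonist detection, the reporter line received test compounds together with conditioned medium, incubated 24hr at 37 C, 5% CO2, then luminescence was recorded following 30min room-temperature luciferase reagent incubation.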
A short description of test [6]: qHTS assay to identify small molecule agonists of the androgen receptor (AR) signaling pathway in the presence of an antagonist - cell viability counter screen (AID 1259379). Note: nearly all actives have a fitted effect of over 25% in size. Note: potency is the fitted concentration of half-maximal effect. The method in brief: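 Seed MDA-kb2 at 3,000 cells/well; incubate 5 hr, 37C, 0% CO2. Add nilutamide to 3.0uM final, then pin compounds at 15 concentrations. Incubate 16 hr. Add CellTiter-Fluor at 15 hr, read fluorescence after 1 hr.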

Test [7] can be described thus: qHTS assay to identify small molecule agonists of the estrogen receptor beta (ER-beta) signaling pathway - cell viability counter screen (AID 1259380). Note: nearly all actives have a fitted effect of over 30% in size. Note: potency is the fitted concentration of half-maximal effect. The method in brief:
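CellTiter-Glo read, 30 min RT, same wells as bla assay; cells ER-beta-UAS-bla HEK293T; 16 hr compound, 37C; medium 2% charcoal-stripped FBS.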

Test [8] in a line: qHTS assay to identify small molecule antagonists of the estrogen receptor beta (ER-beta) signaling pathway - cell viability counter screen (AID 1259382). Note: nearly all actives have a fitted effect of over 55% in size. Note: potency is the fitted concentration of half-maximal effect. The method in brief:
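In this multiplexed counter screen, cells were seeded at 2,000 per well in medium with 2% charcoal-stripped FBS and incubated 6 hr before compound and 1nM final E2 were added. Sixteen hours later, ATP-based luminescence reported viability.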

Test [9] can be described thus: qHTS assay to identify small molecule agonists or antagonists of the thyroid stimulating hormone receptor (TSHR) signaling pathway - wild type cell line counter screen (AID 1259384; calls by dose curve). In a few lines:
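Wild-type HEK293 cells were plated 18 h at 37 C/5% CO2, pin-dosed with compound plus Ro20-1724 medium, held 30 min at room temperature, then given cAMP-d2 and anti-cAMP-cryptate; fluorescence was read after 1 h. Fifteen concentrations, triplicate.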

The target in test [10] is Thyrotropin receptor (Homo sapiens) (UniProt P16473). As to the kind of experiment: qHTS assay to identify small molecule antagonists of the thyroid stimulating hormone receptor (TSHR) signaling pathway (AID 1259385; calls by dose curve; note: nearly all actives have a fitted effect of over 20% in size). The method in brief: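 TSHR-HEK293 cells were plated and held 18 h at 37C/5% CO2, then given compound plus Ro20-1724 and stimulated with TSH at 1.5 ng/mL final. After 30 min at room temperature, cAMP was detected with cAMP-d2/anti-cAMP-cryptate (1 h) by fluorescence.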

Test [11] in a line: qHTS assay to identify small molecule agonists of the estrogen receptor alpha (ER-alpha) signaling pathway in the presence of an antagonist - cell viability counter screen (AID 1259386).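 Note: series mostly up to about 92 µM; cells exposed to compounds for 22 h at 37 °C before the viability read; nearly all actives have a fitted effect of over 30% in size.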 In a few lines: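 Viability counter screen using VM7Luc4E2 (full-length ER-alpha, four ERE-luciferase). The cells were treated with compounds alongside ICI-182,780 10.0nM for 22hr, and live-cell protease fluorescence was quantified with CellTiter-Fluor.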

Test [12] concerns the target Progesterone receptor (Homo sapiens) (UniProt P06401). Kind of test: qHTS assay to identify small molecule agonists of the progesterone receptor (PR) signaling pathway (AID 1346784; calls by dose curve; note: nearly all actives have a fitted effect of over 30% in size). The method in brief: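 Cells (PR-UAS-bla HEK 293T, GripTite) were plated in assay medium containing 2% charcoal-stripped FBS and incubated 6 hr. Test compounds in DMSO were added for 16 hr at 37C. FRET substrate was then loaded for 2 hr at room temperature before fluorescence reading.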

Test [13] can be described thus: qHTS assay to identify small molecule agonists of the sonic hedgehog signaling (Shh) pathway - cell viability counter screen (AID 1259366). Note: nearly all actives have a fitted effect of over 50% in size. In a few lines:
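Cells are plated at 2,000 per well and left 4hr at 37C, 5% CO2 before compound addition. After 23hr of treatment, CellTiter-Fluor reagent is added for 1hr at 37C and fluorescence is measured.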

The nature of test [14]: qHTS assay to identify small molecule phospholipidosis (PLD) inducers (AID 1259344; active = well fitted curve in the direction sought with a large enough effect; an effect the other way counts as inactive or inconclusive). In a few lines: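 HepG2 cells on collagen I, attached 4 h at 37 C, were co-treated with compound and LipidTOX Red dye for 24 h at 37 C, then fixed with paraformaldehyde plus Hoechst 33342 and imaged by high-content microscopy for phospholipid accumulation.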
Test [15] concerns the target Estrogen receptor beta (Homo sapiens) (UniProt Q92731). As to the kind of experiment: qHTS assay to identify small molecule agonists of the estrogen receptor beta (ER-beta) signaling pathway (AID 1259377; active = well fitted activation curve with a large enough effect in the signal ratio in the repeat runs, not every such curve was filed as active; the % refers to the signal ratio). The method in brief:
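Agonist mode cell assay in GripTite HEK293T cells expressing an ER-beta fusion that drives beta-lactamase from an Upstream Activator Sequence; 16 hr compound exposure at 37C, then 2 h LiveBLAzer B/G FRET substrate at room temperature, fluorescence read-out.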

The target is the same in test [16]. As to the kind of experiment: qHTS assay to identify small molecule antagonists of the estrogen receptor beta (ER-beta) signaling pathway (AID 1259378; active = well fitted inhibition curve with a large enough effect in the signal ratio in the repeat runs, not every such curve was filed as active; the % refers to the signal ratio). The method in brief:
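ER-beta-UAS-bla HEK293T (GripTite) cells in 2% charcoal-stripped FBS medium were preincubated 6 hr at 37C, dosed with compound, then stimulated with 1 nM E2 (final) for 16 hr; beta-lactamase reporter read by B/G FRET fluorescence after 2 hr substrate loading.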

Records with an inconclusive call do not appear. Some compounds were tested as several samples or in several runs, with calls that do not always agree. The source made the active and inactive calls. Unless noted, calls come from the whole dose curve; as a rule, active = well fitted curve in the direction sought with a large enough effect in the repeat runs; inconclusive = weak or mixed curves; inactive = no such curve, though single readings can be large; an effect the other way counts as inactive or inconclusive.

Chain of Progesterone receptor (Homo sapiens) (P06401 whole entry, looked up): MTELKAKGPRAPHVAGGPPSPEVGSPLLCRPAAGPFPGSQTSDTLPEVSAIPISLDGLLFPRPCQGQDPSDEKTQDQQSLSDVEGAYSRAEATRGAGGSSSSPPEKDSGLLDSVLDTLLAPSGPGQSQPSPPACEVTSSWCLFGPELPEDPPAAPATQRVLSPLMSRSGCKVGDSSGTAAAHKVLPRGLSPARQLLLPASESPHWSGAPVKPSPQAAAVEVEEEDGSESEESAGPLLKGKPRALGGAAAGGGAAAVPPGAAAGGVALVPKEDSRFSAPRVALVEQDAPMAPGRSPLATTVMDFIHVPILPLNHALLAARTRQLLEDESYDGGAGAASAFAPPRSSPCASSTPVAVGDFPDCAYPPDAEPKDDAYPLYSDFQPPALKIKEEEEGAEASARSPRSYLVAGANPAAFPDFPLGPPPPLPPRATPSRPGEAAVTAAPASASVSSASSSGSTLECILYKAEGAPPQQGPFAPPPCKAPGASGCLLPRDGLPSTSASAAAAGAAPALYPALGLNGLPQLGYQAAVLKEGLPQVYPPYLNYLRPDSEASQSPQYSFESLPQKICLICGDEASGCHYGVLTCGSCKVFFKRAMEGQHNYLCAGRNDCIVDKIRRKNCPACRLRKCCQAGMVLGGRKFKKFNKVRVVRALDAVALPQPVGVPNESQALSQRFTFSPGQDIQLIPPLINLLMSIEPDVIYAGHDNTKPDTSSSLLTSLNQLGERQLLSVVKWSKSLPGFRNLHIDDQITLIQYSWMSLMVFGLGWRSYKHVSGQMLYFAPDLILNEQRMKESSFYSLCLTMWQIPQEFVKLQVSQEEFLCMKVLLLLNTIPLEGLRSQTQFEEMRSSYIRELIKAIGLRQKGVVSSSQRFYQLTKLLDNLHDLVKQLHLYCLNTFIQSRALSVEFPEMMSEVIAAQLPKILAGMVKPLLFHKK
Chain of Thyrotropin receptor (Homo sapiens) (P16473 whole entry, looked up): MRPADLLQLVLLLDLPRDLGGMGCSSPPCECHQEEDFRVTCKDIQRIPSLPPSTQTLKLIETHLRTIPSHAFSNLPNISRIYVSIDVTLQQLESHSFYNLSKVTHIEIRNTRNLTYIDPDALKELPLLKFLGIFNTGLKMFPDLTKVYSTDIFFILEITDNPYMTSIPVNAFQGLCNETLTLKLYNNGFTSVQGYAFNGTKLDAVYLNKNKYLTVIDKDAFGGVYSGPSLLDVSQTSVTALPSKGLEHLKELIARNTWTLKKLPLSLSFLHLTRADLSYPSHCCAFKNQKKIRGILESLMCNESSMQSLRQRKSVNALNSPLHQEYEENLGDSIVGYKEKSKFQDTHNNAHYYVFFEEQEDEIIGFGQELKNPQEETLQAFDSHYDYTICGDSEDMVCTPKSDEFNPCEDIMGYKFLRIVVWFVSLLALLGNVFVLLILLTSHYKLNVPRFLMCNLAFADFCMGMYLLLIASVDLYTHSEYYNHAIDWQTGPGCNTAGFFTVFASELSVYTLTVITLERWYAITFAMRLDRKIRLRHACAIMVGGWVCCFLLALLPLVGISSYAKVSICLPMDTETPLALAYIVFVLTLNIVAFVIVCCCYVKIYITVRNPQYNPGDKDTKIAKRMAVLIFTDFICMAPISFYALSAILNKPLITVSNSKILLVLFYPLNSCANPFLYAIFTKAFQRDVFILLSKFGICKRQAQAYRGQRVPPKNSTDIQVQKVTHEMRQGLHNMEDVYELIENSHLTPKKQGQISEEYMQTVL
Chain of Estrogen receptor beta (Homo sapiens) (Q92731 whole entry, looked up, the tested form may be a part): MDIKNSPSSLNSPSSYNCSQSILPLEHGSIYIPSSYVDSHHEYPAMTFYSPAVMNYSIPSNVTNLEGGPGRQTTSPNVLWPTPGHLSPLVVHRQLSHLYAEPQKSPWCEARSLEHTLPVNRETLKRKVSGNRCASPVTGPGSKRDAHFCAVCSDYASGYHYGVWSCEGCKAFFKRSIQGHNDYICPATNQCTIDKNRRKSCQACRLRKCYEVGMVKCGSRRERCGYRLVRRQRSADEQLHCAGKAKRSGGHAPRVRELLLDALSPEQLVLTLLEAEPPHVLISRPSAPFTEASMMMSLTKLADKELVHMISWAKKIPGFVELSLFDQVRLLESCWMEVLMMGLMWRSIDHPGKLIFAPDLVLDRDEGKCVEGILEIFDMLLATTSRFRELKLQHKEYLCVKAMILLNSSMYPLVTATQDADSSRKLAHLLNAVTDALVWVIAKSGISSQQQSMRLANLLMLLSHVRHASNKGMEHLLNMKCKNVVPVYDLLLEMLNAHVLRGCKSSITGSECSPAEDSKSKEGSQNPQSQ

As to `COc1ccc(COC(C)=O)cc1`, the Potency result in test [1], in test [2], in test [3], in test [4], in [5] and in test [6] was “inactive” throughout. For the same compound, the Potency entry in test [7], in [8], in test [9], in [10], in test [11] and in test [12] was “inactive” in each case.
As for `O`, the Potency entry in test [1], in test [2], in test [13], in test [3], in test [4] and in test [6] was “inactive” in each case. Besides, the Potency result in test [7], in [8], in [9], in test [10], in test [11] and in test [12] was “inactive” throughout.
`NC(N)=NC(=O)Cc1c(Cl)cccc1Cl`: the Potency entry in [14], in test [1], in test [2], in test [3], in [4] and in test [5] was “inactive” in each case. Moreover, the Potency result in [6], in test [7], in test [8], in test [9], in test [10] and in test [12] was “inactive” each time.
As for `Cc1cccc2n[nH]nc12`, the Potency entry in test [2], in [13], in test [3], in [4], in test [5] and in test [6] was “inactive” throughout. In addition, the Potency entry in [7], in [8], in test [9], in [10] and in test [12] was “inactive” each time.
Regarding `OCCOCCN1CCN(C(c2ccccc2)c2ccc(Cl)cc2)CC1` (stereo not drawn), the Potency result in test [2], in test [4], in test [9] and in test [10] was “inactive” in each case. The Potency in [3] was 19.1 µM (active) and inactive; in test [5] it was 7.59 µM (active) and inactive; in test [6] it was 53.8 µM (active) and inactive; in [7], 30.2 µM (active); in test [8], 26.9 µM (active).
In the case of `CC(C)(C)c1ccccc1`, the Potency entry in [2], in test [13], in test [3], in test [4], in [5] and in [16] was “inactive” in each case. Further, the Potency result in [6], in test [7], in test [8], in test [9], in test [10] and in test [11] was “inactive” in each case. The Potency entry in [12] is “inactive”. In addition, the outcome in test [15] was inactive.
For `CC(N)=O`, the Potency result in test [2], in test [13], in test [3], in test [4], in [5] and in test [6] was “inactive” each time. Moreover, the Potency result in [7], in [8], in test [9], in test [10], in test [11] and in test [12] was “inactive” each time. Also, in [15], the outcome was inactive.
